Tested on: Vero E6 infected with SARS-CoV-2
Test: inhibition of SARS-CoV-2 cytopathic effect; higher = more antiviral protection, active = above 15
Details: 48 h

Measured: inhibition of SARS-CoV-2 cytopathic effect

COc1ccc(CCC(=O)c2c(O)cc(O[C@@H]3O[C@H](CO)[C@@H](O)[C@H](O)[C@H]3O[C@@H]3O[C@@H](C)[C@H](O)[C@@H](O)[C@H]3O)cc2O)cc1O [Neohesperidin dihydrochalcone (Nhdc)]
inactive: 1 nM -1.62% | 8.33 nM -3.36% | 100 nM -1.21% | 833.33 nM 0.9% | 10000 nM -1.64%

C[C@@]12C[C@@]3(O)O[C@@H](O1)[C@]1(COC(=O)c4ccccc4)[C@H]3C[C@@]12O[C@@H]1O[C@H](CO)[C@@H](O)[C@H](O)[C@H]1O [paeoniflorin]
inactive: 1 nM -0.01% | 8.33 nM 0.45% | 100 nM 0.1% | 833.33 nM 0.8% | 10000 nM 0.46%

C[C@H]1CO[C@@H]2Cn3cc(C(=O)NCc4ccc(F)cc4F)c(=O)c(O)c3C(=O)N12
inactive: 1 nM 0% | 8.33 nM 1.03% | 100 nM 1.79% | 833.33 nM 1.33% | 10000 nM -0.84%

COc1ccc2cc(-c3nc(-c4ccc([S+](C)[O-])cc4)[nH]c3-c3ccncc3)ccc2c1 (stereo not given) [tie2-kinase-inhibitor]
inactive: 1 nM 5.39% | 8.33 nM 5.15% | 100 nM 0.64% | 833.33 nM 1.97% | 10000 nM 9.27%

CO[C@H]1/C=C\C=C(/C)C(=O)NC2=CC(=O)C(NCCN(C)C)=C(C[C@@H](C)C[C@H](OC)[C@H](O)[C@@H](C)/C=C(\C)[C@@H]1OC(N)=O)C2=O [alvespimycin]
inactive: 1 nM 0.5% | 8.33 nM 1.37% | 100 nM 0.62% | 833.33 nM 1.28% | 10000 nM 12.4%

Cc1c(Cl)cccc1S(=O)(=O)Nc1nc(CC(=O)N2CCN(C)CC2)cs1
inactive: 1 nM 1.65% | 8.33 nM 0.23% | 100 nM -1.13% | 833.33 nM 3.23% | 10000 nM 2.25%

CC1(C)O[C@@H]2C[C@H]3[C@@H]4CCC5=CC(=O)C=C[C@]5(C)[C@@]4(F)[C@@H](O)C[C@]3(C)[C@]2(C(=O)CO)O1
inactive: 1 nM 0.1% | 8.33 nM -0.04% | 100 nM 1.38% | 833.33 nM 1.4% | 10000 nM -0.1%

Reference: the supplement of paper PMC13380429
